# An excerpt weighted towards active compounds, which were near 5.4% of everything screened.
# Calb FLC = C. albicans growth inhibition with fluconazole, primary screen, CaCi-2 strain, Alamar Blue fluorescence; AID 1979, 2009; C. albicans CaCi-2 (fluconazole-resistant clinical isolate) + fluconazole, 48 h; growth inhibition, % (test concentration not listed); actives 0.57% (n = 300,000);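 active means growth inhibition above about 58% in most replicates, limit read from the data, passing the limit was not always enough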;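 further: all wells also contain fluconazole at 8 µg/ml as a sub-toxic cotreatment; 0% = median of DMSO wells and 100% = median of geldanamycin control wells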
# MPTP inh = mitochondrial permeability transition pore inhibitors, primary screen, biochemical, isolated mouse mitochondria, absorbance | inhibition, % at 10 µM | AID 602449, 2012 | Ca2+ swelling absorbance, 30 min | actives 1.4% (n = 360,000);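 active means inhibition of 50% or more, scaled per plate between neutral and stimulator controls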;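 further: 0% = DMSO wells given calcium and 100% = 1 mM EGTA wells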
# Beta apoptosis = inhibitors of cytokine-induced beta cell apoptosis, primary screen, luminescence; INS-1E cytokine-induced death, ATP luminescence, 48 h; percent of positive-control rescue, neutral wells zero; protection from apoptosis, % (concentration not given with the values); actives 0.8% (n = 300,000);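 active means Every replicate reaches about 75%, or at least half do and their mean reaches it too, limit read from the data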;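 further: 0% = cytokine-treated negative control wells and 100% = positive control rescue; higher means more ATP so stronger rescue from cytokine killing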
# Mdm2 MdmX PPI = inhibitors of human Mdm2-MdmX association, primary screen, cell-based, luminescence, split luciferase, SaOS-2, uHTS; SaOS-2 split-luciferase Mdm2/MdmX complementation; AID 485346, 2010; actives 3% (n = 330,000); inhibition, % at 8 µM; Protein Mdm4 (Homo sapiens) + E3 ubiquitin-protein ligase Mdm2 (Homo sapiens), …;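 active means inhibition of at least 50% at 8 µM in the primary screen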
# Target sequence (O15151 whole entry, looked up): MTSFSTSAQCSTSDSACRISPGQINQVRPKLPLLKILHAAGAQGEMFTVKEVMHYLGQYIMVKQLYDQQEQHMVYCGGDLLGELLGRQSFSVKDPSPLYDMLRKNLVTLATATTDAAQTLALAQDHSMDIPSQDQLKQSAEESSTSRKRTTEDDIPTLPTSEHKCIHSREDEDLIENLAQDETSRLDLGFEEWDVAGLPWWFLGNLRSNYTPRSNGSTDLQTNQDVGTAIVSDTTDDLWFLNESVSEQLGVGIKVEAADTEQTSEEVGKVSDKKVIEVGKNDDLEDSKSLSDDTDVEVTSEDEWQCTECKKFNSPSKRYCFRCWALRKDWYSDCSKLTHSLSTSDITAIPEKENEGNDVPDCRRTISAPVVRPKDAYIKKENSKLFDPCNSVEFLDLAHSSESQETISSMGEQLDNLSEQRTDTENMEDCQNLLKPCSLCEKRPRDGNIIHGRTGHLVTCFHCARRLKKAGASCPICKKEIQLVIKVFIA
# Target sequence (Q00987 whole entry, looked up): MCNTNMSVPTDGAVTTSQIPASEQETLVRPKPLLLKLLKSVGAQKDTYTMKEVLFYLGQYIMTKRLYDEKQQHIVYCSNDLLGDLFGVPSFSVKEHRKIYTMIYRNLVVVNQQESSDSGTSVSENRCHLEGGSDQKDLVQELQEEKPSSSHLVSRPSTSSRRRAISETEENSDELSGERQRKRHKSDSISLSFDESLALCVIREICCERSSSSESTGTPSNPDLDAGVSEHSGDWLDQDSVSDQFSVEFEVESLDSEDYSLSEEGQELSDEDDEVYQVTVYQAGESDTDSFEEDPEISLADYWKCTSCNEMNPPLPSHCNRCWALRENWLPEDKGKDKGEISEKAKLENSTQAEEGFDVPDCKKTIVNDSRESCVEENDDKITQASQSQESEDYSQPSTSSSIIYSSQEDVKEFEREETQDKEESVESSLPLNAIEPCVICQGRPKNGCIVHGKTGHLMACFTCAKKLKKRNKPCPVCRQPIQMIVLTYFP
# SKKanGAS inh = S. pyogenes SKKanGAS growth inhibitors in kanamycin, primary screen, streptokinase expression inhibitor project, SKKanGAS strain, BacTiter-Glo luminescence; actives 1.3% (n = 300,000); inhibition, % at 7.5 µM; 6 h;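 active means mean replicate score, as percent of positive control median, at least 50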;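 further: strain carries kanamycin resistance gene driven by streptokinase promoter and grows in 40 µg/ml kanamycin; loss of luminescence reflects streptokinase promoter inhibition or plain growth inhibition; 0% = median of DMSO wells and 100% = positive control at its reference dose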
# CSC inhib = cancer stem cell viability inhibitors, primary screen, luminescence | actives 1.1% (n = 300,000) | inhibition, % at 7.5 µM | cancer stem cell-like cells viability; in the data active means inhibition above about 75%; tested in HMLE shEcad cells
# Rh123 counter = fluorescence retest of MPTP screen hits in isolated mitochondria, single concentration | shares compounds with MPTP inh | membrane potential, Rhodamine 123 fluorescence | inhibition, % at 10 µM | actives 78% (n = 5,000) | AID 624504, 2012; in the data active means inhibition above about 22%;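 further: 0% = DMSO vehicle and 100% = positive control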
# MPTP swell DR = mitochondrial permeability transition pore inhibitors, dose response, biochemical, absorbance, uHTS hits | shares compounds with MPTP inh | isolated mitochondria swelling | IC50, µM | actives 58% (n = 780) | AID 651561, 2012; in the data active means IC50 below about 20 µM
# MPTP cs DR = fluorescent counter-screen in isolated mitochondria, dose response, counter-screen for MPTP inhibitor project, biochemical, fluorescence, uHTS hits; shares compounds with MPTP inh; isolated mitochondria counterscreen, fluorescence read-out; IC50, µM; actives 49% (n = 780); AID 651564, 2012; in the data active means IC50 below about 80 µM
# Starred values were filed as active, the others as inactive; i = inactive; x = no result given.
SMILES,Calb FLC,MPTP inh,Beta apoptosis,Mdm2 MdmX PPI,SKKanGAS inh,CSC inhib,Rh123 counter,others
O=C(NCc1ccco1)c1ccccc1NS(=O)(=O)c1cccs1,55.6,-1.9,2.6,4.2,1.1,2.6,x,
Cc1ccc(C(C)(C)C)cc1S(=O)(=O)Nc1cccc(C(=O)N2CCN(c3ccccn3)CC2)c1,x,2.6,x,6.4,x,x,x,
O=C(c1ccccc1)N1CCN(c2ncnc3sc4c(c23)CCC4)CC1,1.5,52.8*,25.4,26.6,-0.7,1.9,44.9*,
Cc1c(Cl)cccc1NC(=S)N1CCCN(Cc2ccccc2F)C1,-0.4,68.7*,-4.9,8.0,7.4,3.9,73.8*,
CC1(C)CC(=O)C2=C(C1)NC(SCC(=O)Nc1ccccc1)=C(C#N)C2c1ccco1 (configuration not stated),1.8,1.6,-14.0,14.3,8.4,-10.7,x,
CCOC(=O)N(C)OC(=O)Nc1ccc(Cl)c(Cl)c1,19.8,73.4*,0.5,11.3,-10.9,6.0,83.1*,
O=c1c2[nH]c3ccccc3c2ncn1CCC1=CCCCC1,8.5,0.9,-2.8,-25.3,-2.6,10.7,x,
CCC(C)c1ccc(NC(=S)NCc2cccs2)cc1 (configuration not stated),-37.4,97.3*,7.7,19.2,0.4,4.6,85.2*,
O=C(CCN1CCN(c2ccccc2F)CC1)c1ccc(Br)cc1,-6.8,112.5*,-12.0,-2.3,5.1,x,6.0,MPTP swell DR=i;MPTP cs DR=52.8*
COCCOc1cc(Nc2nnc(C(F)(F)F)s2)c(Cl)cc1Cl,1.3,79.6*,20.3,0.4,0.2,21.1,90.4*,
CN(C)CC(O)COc1cccc(OCC(O)CN(C)C)c1 (configuration not stated),-5.4,5.0,-5.0,13.4,4.1,-12.9,x,
Cc1ccc(NC(=O)Cc2cccs2)cc1Cl,-7.2,9.3,-9.9,2.3,0.3,-2.3,x,
CCCCCCCCCS(=O)(=O)N/N=C/c1cccc([N+](=O)[O-])c1,-8.8,64.5*,-10.7,13.7,10.5,23.5,60.7*,
COc1ccccc1C(=O)NNC(=S)NC(=O)c1sc2ccccc2c1Cl,-8.1,97.8*,0.5,43.7,94.0*,x,-10.6,
COc1cc(/C=N/Nc2ccc(Cl)c(C(=O)O)c2)ccc1OC(=O)c1ccccc1F,-2.9,-2.2,2.0,4.7,21.3,4.5,x,
O=C(CCC(=O)N1CCN(S(=O)(=O)c2ccccc2Cl)CC1)c1ccccc1,x,-1.7,x,6.0,x,x,x,
CCOC(=O)CNNC(=O)Nc1ccc(Cl)c(Cl)c1,0.1,68.8*,x,-5.3,1.0,x,64.6*,
O=C(Nc1nc2ccc(F)cc2s1)C1=COCCO1,-3.1,0.2,12.5,10.6,27.7,16.4,x,
Cc1ccc(NC(=O)CSc2nnc(NC(=O)C3CC3)s2)cc1,3.4,-0.8,-8.5,16.1,1.0,-11.6,x,
O=[N+]([O-])c1ccc2[nH]c3c(c2c1)CCCC3,-2.7,72.2*,2.5,16.7,16.9,17.7,70.9*,
CC(=O)c1cccc(NS(=O)(=O)c2ccc(N/C=C\C(=O)c3ccc(C)cc3)cc2)c1,-21.8,106.2*,45.4,41.3,5.2,-6.4,84.6*,
COc1ccc(S(=O)(=O)N(C)C[C@H]2Oc3ncc(-c4ccncc4)cc3C(=O)N([C@@H](C)CO)C[C@@H]2C)cc1,x,-0.6,x,x,x,x,x,
COc1cc(CCc2ccccc2)c(C(=O)O)c(O)c1CC=C(C)C,x,93.3*,x,x,x,x,68.9*,

# Screens from PubChem.
